Inhibition data for 88 compounds are collected here from PubChem BioAssay AID1706 (The Scripps Research Institute Molecular Screening Center, 2009).

Screen size: about 290,000 compounds; about 400 (0.14%) were called active. Cut-off read from the data, not from the text of the source: active = inhibition above about 12%; inactive = the rest. Many of the other results were omitted from the sample, so actives are more common in it than they were.

For the test, the target named is Replicase polyprotein 1ab (Severe acute respiratory syndrome coronavirus) (UniProt P0C6X7). The test can be described thus: SARS-CoV 3CLpro protease inhibitors, primary screen, biochemical, quenched FRET (AID 1706). As to conditions: recombinant SARS-CoV 3CLpro, quenched FRET peptide cleavage; at 6 µM; active compounds read high.
Usually inhibition stands for the relative decrease from the control value, in per cent. For the compound `CN(C)Cc1c(C(=O)N/N=C/c2ccccc2OCc2ccc(F)cc2)nnn1-c1nonc1N`, the inhibition is 0.8% (inactive). The result for `COc1ccccc1CNC(=O)C1CCN(S(=O)(=O)c2ccc3c(c2)OCCO3)CC1` reads 0.14% (inactive); that for `Fc1ccccc1/C=N/Nc1cc(N2CCCCC2)ncn1`, 0.22% (inactive); that for `CCCc1nnc(NC(=O)CCC(=O)NC2CC2)s1`, -2.59% (inactive). On to `Cc1cc(C)cc(C(=O)NCCN2CCOCC2)c1`, for which the inhibition is -2.25% (inactive). Regarding `Cc1ccc(S(=O)(=O)N[C@@H](Cc2ccccc2)C(=O)N2CCC(C(=O)N[C@H](C(=O)O)C(C)O)CC2)cc1` (stereo partly drawn), the inhibition is -4.09% (inactive).

With `CCOc1ccc(OCc2cccc(C(=O)N(CC)CC)c2)cc1`, the inhibition was -3.35% (inactive).

`COc1ccccc1N(C(=O)Cn1nnc2ccccc21)C(C(=O)NCc1ccco1)c1ccc(C)o1` (stereo not drawn): the inhibition was 20.2% (active). As for `O=C(Nc1ccc(S(=O)(=O)NCC2CCCO2)cc1)c1ccc(F)cc1` (stereo not drawn), the inhibition was -0.56% (inactive). As to `O=C(NCc1ccccc1)c1ccc(S(=O)(=O)Nc2cccc(C(F)(F)F)c2)cc1`, the inhibition was 17.3% (active). Then `COc1ccc(NC(=O)c2ccccc2[N+](=O)[O-])cc1OC`, with 3.06% (inactive); and `O=C(COc1ccc(S(=O)(=O)Nc2cccc(C(F)(F)F)c2)cc1)N1CCOCC1`, with -1.24% (inactive); and `CC(Sc1nnc(CNC(=O)c2ccccc2F)n1C)C(=O)Nc1nccs1` (stereo not drawn), with -0.59% (inactive). For the compound `O=C(O)c1ccc(NC(=O)c2cn(-c3ccccc3)nc2-c2ccc(Cl)cc2)cc1`, the inhibition is 12.7% (active). With `N#Cc1ncc(C(F)(F)F)cc1Oc1cccnc1`, the inhibition is 4% (inactive).

For `CCCCNC(=O)N(O)C1N(/N=C/c2ccc(N(C)C)cc2)C(=S)SC1(C)C` (stereo not drawn), the inhibition was 77.3% (active). For `COc1ccc(N2CC(C(=O)NCCS(=O)(=O)N3CCN(c4ccccc4)CC3)CC2=O)cc1` (stereo not drawn), the inhibition was 0.28% (inactive). The result for `Cc1cccc(-c2noc(CCC(=O)NC3CCCC3)n2)c1` reads -2.1% (inactive); that for `CCN(CC(=O)NCC(=O)Nc1cccc(C)c1C)Cc1ccccc1`, -2.94% (inactive); that for `Cc1cccc[n+]1CC(=O)c1ccccc1`, 3.16% (inactive). Then `Nc1ncc(CN2CCCC(C(=O)Nc3ccc(-c4ccco4)cc3)C2)cn1` (stereo not drawn), with -4.02% (inactive). `CCC(C)(C)NC(=O)CN(C(=O)CCC(=O)Nc1nccs1)c1ccc2c(c1)OCO2`: the inhibition was -3.34% (inactive). Turning to `COc1ccc(-c2nn(-c3ccccc3)cc2/C=C\C(=O)Nc2ccc(C(=O)O)cc2)cc1`, the inhibition is 7.15% (inactive). The result for `CC(C)(C)C1CCC(C(=O)NCC(c2cccs2)N2CCOCC2)CC1` (stereo not drawn) reads 4.8% (inactive). Then `COc1cc(C(=O)NCCOC(=O)c2cccc(N(C)C)c2)cc(OC)c1OC`, with 0.81% (inactive). The result for `O=C(Cc1ccccc1F)NC1CCSc2ccccc21` (stereo not drawn) reads -4.7% (inactive). In the case of `O=C(c1c(F)cccc1Cl)N1CCN(S(=O)(=O)c2ccc3c(c2)OCCCO3)CC1`, the inhibition was -1.16% (inactive).

On to `Cc1cccc(OCC(=O)Nc2ccc(C(=O)O)cc2NC(=O)COc2cccc(C)c2)c1`, for which the inhibition is 6.23% (inactive). Consider `CC(C)CCN1CCN(Cc2cn[nH]c2C2CCCCC2)CC1CCO` (stereo not drawn), for which the inhibition was 1.66% (inactive).

On to `CC(=O)Nc1ccc(S(=O)(=O)N(C)CC(=O)NCCC2=CCCCC2)cc1`, for which the inhibition is -0.77% (inactive). Consider `Cc1ccc(CNC(=O)C2(C(F)(F)F)C/C(=C\Cc3ccccc3)CCCO2)o1` (stereo not drawn), for which the inhibition was 2.14% (inactive). The result for `Cc1cc(C(=O)CCl)c(C)n1CC1COc2ccccc2O1` (stereo not drawn) reads 6.71% (inactive); that for `CN1C(CC(=O)Nc2ccc(Br)cc2)c2ccccc2CC1(C)C` (stereo not drawn), 0.03% (inactive). Then `O=C(NCCCN1CCCCC1)C1CCCN(c2ncnc3c2nc2n3CCCCC2)C1` (stereo not drawn), with 1.81% (inactive). In the case of `COc1cccc(CC2(CO)CCCN(Cc3ccc(OC(F)F)cc3)C2)c1` (stereo not drawn), the inhibition was -5.59% (inactive).

In the case of `Cc1nn2c(=O)cc(COC(=O)c3ccc(NC(=O)C(C)(C)C)cc3)nc2s1`, the inhibition was -0.62% (inactive). Take `CCOC(=O)c1cc(C(=O)Nc2ccc(S(=O)(=O)Nc3ccc(OC)cc3)cc2)nn1C`: the inhibition is -1.42% (inactive). The result for `c1ccc2c(-c3nn4nnnc4c4ccccc34)cccc2c1` reads -0.16% (inactive); that for `C[C@H](NC(=O)C1CC(=O)N(c2ccc3c(c2)OCCO3)C1)C(=O)N1CCC(C(=O)O)CC1` (stereo partly drawn), 2.21% (inactive); that for `CC(C)c1ccccc1OCC(O)CN(CC(O)COc1cccc2ccccc12)C(C)C` (stereo not drawn), 3.86% (inactive). The result for `COc1ccccc1NC(=O)N1CCCC1C(=O)NCc1cccs1` (stereo not drawn) reads -2.73% (inactive); that for `CC(C)c1ccc(C2C(C(=O)c3ccco3)=C(O)C(=O)N2CC2CCCO2)cc1` (stereo not drawn), -0.41% (inactive); that for `CC(Oc1ccccc1)C(=O)Nc1c2c(nn1-c1ccccc1)CS(=O)C2` (stereo not drawn), -1.62% (inactive). As for `C=C(C)COc1ccc(-c2n[nH]c(C)c2-c2ccccc2OC)c(O)c1`, the inhibition was 11.1% (inactive).

`COc1ccccc1N1CCN(C(=O)c2cc(=O)c3cc(C)ccc3o2)CC1`: the inhibition is -1.99% (inactive). As for `CS(=O)(=O)N(CC(=O)N1CCOCC1)c1cccc(Cl)c1Cl`, the inhibition is 10.7% (inactive). As for `CC(=O)N1CCCc2cc(S(=O)(=O)N3CCCC(C(=O)N4CCN(c5cccc(Cl)c5)CC4)C3)ccc21` (stereo not drawn), the inhibition was -4.69% (inactive). The result for `O=C(NCc1ccco1)C(c1ccncc1)N(C(=O)Cn1nnc2ccccc21)c1ccccc1` (stereo not drawn) reads 1.89% (inactive); that for `Cc1cccc(C(=O)Nc2nnc(S(=O)(=O)N3CCCCCC3)s2)c1`, 0.72% (inactive). Turning to `CC(=O)Nc1ccc(NC(=O)C2CCCN2S(=O)(=O)c2cccc(C(F)(F)F)c2)cc1` (stereo not drawn), the inhibition was -4.86% (inactive). As for `CCc1nonc1NC(=O)c1oc2ccc(Cl)cc2c1C`, the inhibition is -1.85% (inactive). On to `O=C(NCCCn1ccnc1)c1cc2c(s1)CCCC2`, for which the inhibition is -1.18% (inactive). Consider `O=C(c1cc(=O)c2ccccc2o1)N1CCN(c2ccccc2)CC1`, for which the inhibition is 13.7% (active). For the compound `CCC(C)(C)NC(=O)C(c1ccc(O)cc1)N(C(=O)Cn1nnc2ccccc21)c1ccc(NC(C)=O)cc1` (stereo not drawn), the inhibition is 27.5% (active).

In the case of `COc1ccc(Cl)cc1NS(=O)(=O)c1cccc(C(=O)NCC2CCCO2)c1` (stereo not drawn), the inhibition was -1.42% (inactive). The result for `COc1cccc(CNS(=O)(=O)c2cc3c(cc2C)n(C)c(=O)c(=O)n3C)c1` reads 3.5% (inactive); that for `COc1ccc(C(=O)NC(=S)N2CCNC(=O)C2CC(=O)OC(C)C)cc1` (stereo not drawn), 0.58% (inactive). Take `C=C(C)COc1ccc(-c2n[nH]c(C)c2-c2ccccc2)c(O)c1`: the inhibition is 14.1% (active). Then `CCCCNC(=O)N(O)C1N(/N=C/c2ccccc2O)C(=S)SC1(C)C` (stereo not drawn), with 4.34% (inactive). `O=C(O)c1ccccc1CSc1nc2ccccc2s1`: the inhibition was 9.25% (inactive). For `Cc1ccc(-c2nn(-c3ccccc3)cc2C(=O)Nc2cccc(S(=O)(=O)N3CCOCC3)c2)cc1`, the inhibition is 1.75% (inactive). Take `O=C(C1CCC(C(=O)N2CCCC2)CC1)N1CCCC1` (stereo not drawn): the inhibition was -3.63% (inactive). The result for `CN(Cc1ccccc1)C(=O)c1cccc(C(=O)N(C)Cc2ccccc2)c1` reads -1.52% (inactive). Consider `CC(C)(C)c1ccccc1NC(=O)CN1C(=O)NC2(CCCC2)C1=O`, for which the inhibition was 0.18% (inactive). For `O=C1CCC(=O)N(c2ccccc2)N1`, the inhibition was 2.8% (inactive). Consider `CN(CC(=O)N1CCN(c2ccccc2)CC1)S(=O)(=O)c1cccs1`, for which the inhibition is 2.74% (inactive). Regarding `COc1ccc(S(=O)(=O)c2c[nH]c(=S)[nH]c2=O)cc1Cl`, the inhibition was -1.78% (inactive). For the compound `Cc1ccccc1-c1nc(CS(=O)(=O)CC(=O)NC(C)c2ccccc2)c(C)o1` (stereo not drawn), the inhibition was -0.9% (inactive). Regarding `O=C1CCCCN1CCCC(=O)N1CCCC(Nc2ccc(F)cc2)C1` (stereo not drawn), the inhibition was -2.27% (inactive). Regarding `CSc1ncccc1C(=O)NCc1ccccc1Cl`, the inhibition is 0.88% (inactive). The result for `O=C(Nc1ccc(S(=O)(=O)N2CCCCC2)cc1)C1CC(=O)N(c2ccc(F)cc2)C1` (stereo not drawn) reads 1.61% (inactive); that for `COc1ccc(NC(=O)C2C3C=CC(C3)C2C(=O)NCc2ccccn2)c(OC)c1` (stereo not drawn), 0.98% (inactive). Then `O=C(NC1CCC(O)CC1)c1ccccc1OCc1ccc(F)cc1` (stereo not drawn), with 0.54% (inactive). For `CC(=O)c1cc(-c2ccccc2)[nH]c1N1CCCC1`, the inhibition is 57.1% (active).

With `CCC(=O)c1cn(CCOc2ccccc2OC)c2ccccc12`, the inhibition was 1.13% (inactive).

As for `O=C(NC(Cc1ccccc1)C(=O)O)/C(=C\c1ccccc1)NC(=O)c1ccco1` (stereo not drawn), the inhibition was 1.59% (inactive). Then `CN(C(=O)CCNC(=O)Cn1ccc2ccccc2c1=O)c1ccc(Br)cc1`, with 1.62% (inactive). As to `Cc1ccnc(NS(=O)(=O)c2ccc(NC(=O)c3oc4ccccc4c3C)cc2)n1`, the inhibition was -4.86% (inactive). The result for `Cc1ccc(S(=O)(=O)N(CC(=O)NCc2ccco2)c2ccccc2C)cc1` reads -1.63% (inactive); that for `COc1cccc(-c2noc(C3CCCN(C(=O)c4ccc(F)cc4)C3)n2)c1` (stereo not drawn), 2.89% (inactive). For `CC(=O)c1cccc(NC(=S)N2CCCC2)c1`, the inhibition is 0.53% (inactive). Then `COc1ccc(N2CCN(C(=O)CNC(=O)c3ccc(Br)o3)CC2)cc1`, with -5.34% (inactive); and `COc1ccc(C(C(=O)NC(C)(C)C)N(C(=O)Cn2nnc3ccccc32)c2ccc(C(C)=O)cc2)cc1O` (stereo not drawn), with 3.87% (inactive); and `CN1CCN(C(=O)c2ccc(NS(=O)(=O)c3ccccc3)cc2)CC1`, with -0.96% (inactive). As for `CN1CN(C)c2ccc([N+](=O)[O-])c3cccc1c23`, the inhibition was 2.09% (inactive). Then `CCNS(=O)(=O)c1ccc(NC(=O)Nc2cccc(C(F)(F)F)c2)cc1`, with -1.22% (inactive); and `O=S(=O)(Nc1ccccc1)c1ccc(NS(=O)(=O)c2cccs2)cc1`, with 2.66% (inactive); and `O=C(O)/C=C/c1cn(Cc2ccccc2)nc1-c1cccs1`, with 3.03% (inactive).
